# The supplement of paper PMC4466140
# Molecular target: AgAbp1
# Test: SPOT peptide array binding signal intensity (averaged, normalized) (arbitrary units (background-subtracted, floor 0; scale differs between SH3 domains)); higher = stronger binding of the SH3 domain to the peptide
# In short: (§1)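 GST-SH3 fusions from four yeast species, purified on glutathione Sepharose, were incubated at 10 μg/ml overnight at 4°C on membranes of synthetic 15-mer peptides in which cysteines were replaced with serines. Binding signal is the normalized, background-subtracted spot intensity averaged over replicates, in domain-specific arbitrary units.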
row,Binder,SPOT peptide array binding signal intensity
1,RMVRRRPLRVQFSAR,341

# Molecular target: AgBbc1
# Test: as above
# In short: as §1
row,Binder,SPOT peptide array binding signal intensity
1,RMVRRRPLRVQFSAR,152

# Molecular target: AgBem1-D1
# Test: as above
# In short: as §1
row,Binder,SPOT peptide array binding signal intensity
1,RMVRRRPLRVQFSAR,477

# Molecular target: AgBzz1-D1
# Test: as above
# In short: as §1
row,Binder,SPOT peptide array binding signal intensity
1,RMVRRRPLRVQFSAR,102

# Molecular target: AgBzz1-D2
# Test: as above
# In short: as §1
row,Binder,SPOT peptide array binding signal intensity
1,RMVRRRPLRVQFSAR,93.5

# Molecular target: AgCyk3
# Test: as above
# In short: as §1
row,Binder,SPOT peptide array binding signal intensity
1,RMVRRRPLRVQFSAR,3

# Molecular target: AgFus1
# Test: as above
# In short: as §1
row,Binder,SPOT peptide array binding signal intensity
1,RMVRRRPLRVQFSAR,2500

# Molecular target: AgHof1
# Test: as above
# In short: as §1
row,Binder,SPOT peptide array binding signal intensity
1,RMVRRRPLRVQFSAR,44.8

# Molecular target: AgHse1
# Test: as above
# In short: as §1
row,Binder,SPOT peptide array binding signal intensity
1,RMVRRRPLRVQFSAR,1410

# Molecular target: AgLsb1
# Test: as above
# In short: as §1
row,Binder,SPOT peptide array binding signal intensity
1,RMVRRRPLRVQFSAR,16.5

# Molecular target: AgLsb4
# Test: as above
# In short: as §1
row,Binder,SPOT peptide array binding signal intensity
1,RMVRRRPLRVQFSAR,606

# Molecular target: AgMyo5
# Test: as above
# In short: as §1
row,Binder,SPOT peptide array binding signal intensity
1,RMVRRRPLRVQFSAR,2.5

# Molecular target: AgNbp2
# Test: as above
# In short: as §1
row,Binder,SPOT peptide array binding signal intensity
1,RMVRRRPLRVQFSAR,1110

# Molecular target: AgRvs167
# Test: as above
# In short: as §1
row,Binder,SPOT peptide array binding signal intensity
1,RMVRRRPLRVQFSAR,10.8

# Molecular target: AgSho1
# Test: as above
# In short: as §1
row,Binder,SPOT peptide array binding signal intensity
1,RMVRRRPLRVQFSAR,634

# Molecular target: AgSla1-D1-D2
# Test: as above
# In short: as §1
row,Binder,SPOT peptide array binding signal intensity
1,RMVRRRPLRVQFSAR,284

# Molecular target: AgSla1-D3
# Test: as above
# In short: as §1
row,Binder,SPOT peptide array binding signal intensity
1,RMVRRRPLRVQFSAR,28.2

# Molecular target: CaAbp1-D1
# Test: as above
# In short: as §1
row,Binder,SPOT peptide array binding signal intensity
1,RMVRRRPLRVQFSAR,820

# Molecular target: CaAbp1-D2
# Test: as above
# In short: as §1
row,Binder,SPOT peptide array binding signal intensity
1,RMVRRRPLRVQFSAR,810

# Molecular target: CaBbc1
# Test: as above
# In short: as §1
row,Binder,SPOT peptide array binding signal intensity
1,RMVRRRPLRVQFSAR,247

# Molecular target: CaBem1-D1
# Test: as above
# In short: as §1
row,Binder,SPOT peptide array binding signal intensity
1,RMVRRRPLRVQFSAR,495

# Molecular target: CaBzz1-D1
# Test: as above
# In short: as §1
row,Binder,SPOT peptide array binding signal intensity
1,RMVRRRPLRVQFSAR,202

# Molecular target: CaBzz1-D2
# Test: as above
# In short: as §1
row,Binder,SPOT peptide array binding signal intensity
1,RMVRRRPLRVQFSAR,245

# Molecular target: CaCyk3
# Test: as above
# In short: as §1
row,Binder,SPOT peptide array binding signal intensity
1,RMVRRRPLRVQFSAR,104

# Molecular target: CaFus1
# Test: as above
# In short: as §1
row,Binder,SPOT peptide array binding signal intensity
1,RMVRRRPLRVQFSAR,3490

# Molecular target: CaHof1
# Test: as above
# In short: as §1
row,Binder,SPOT peptide array binding signal intensity
1,RMVRRRPLRVQFSAR,2.5

# Molecular target: CaHse1
# Test: as above
# In short: as §1
row,Binder,SPOT peptide array binding signal intensity
1,RMVRRRPLRVQFSAR,464

# Molecular target: CaLsb1
# Test: as above
# In short: as §1
row,Binder,SPOT peptide array binding signal intensity
1,RMVRRRPLRVQFSAR,12.5

# Molecular target: CaLsb4
# Test: as above
# In short: as §1
row,Binder,SPOT peptide array binding signal intensity
1,RMVRRRPLRVQFSAR,1050

# Molecular target: CaMyo5
# Test: as above
# In short: as §1
row,Binder,SPOT peptide array binding signal intensity
1,RMVRRRPLRVQFSAR,58

# Molecular target: CaNbp2
# Test: as above
# In short: as §1
row,Binder,SPOT peptide array binding signal intensity
1,RMVRRRPLRVQFSAR,1470

# Molecular target: CaRvs167
# Test: as above
# In short: as §1
row,Binder,SPOT peptide array binding signal intensity
1,RMVRRRPLRVQFSAR,190

# Molecular target: CaRvs167-3
# Test: as above
# In short: as §1
row,Binder,SPOT peptide array binding signal intensity
1,RMVRRRPLRVQFSAR,216

# Molecular target: CaSho1
# Test: as above
# In short: as §1
row,Binder,SPOT peptide array binding signal intensity
1,RMVRRRPLRVQFSAR,1620

# Molecular target: CaSla1-D1-D2
# Test: as above
# In short: as §1
row,Binder,SPOT peptide array binding signal intensity
1,RMVRRRPLRVQFSAR,590

# Molecular target: CaSla1-D3
# Test: as above
# In short: as §1
row,Binder,SPOT peptide array binding signal intensity
1,RMVRRRPLRVQFSAR,700

# Molecular target: ScAbp1
# Test: as above
# In short: as §1
row,Binder,SPOT peptide array binding signal intensity
1,RMVRRRPLRVQFSAR,188
